More than one record can exist for a structure, and the calls need not agree. Calls of active or inactive are those of the source. Rule for the calls: active = hit-call score of the fitted dose curve at least 0.9, where 1 is the maximum; inactive = score below 0.9.
What was measured:
[1] = ATG_M_61_CIS: Attagene CIS-FACTORIAL HepG2 Assay for M61 Transcription Factor (Internal Marker) (AID 2282937); settings: HepG2 Attagene CIS-FACTORIAL M61 internal marker reporter; actives raise or lower the signal
Outline: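 Endogenous transcription factor activity in HepG2 is read through transiently transfected cis-element reporter units. After 24 h dosing, RNA undergoes reverse transcription, PCR and primer extension with 6-FAM before capillary electrophoresis; DMSO-referenced bidirectional fit.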

[2] = ATG_M_19_CIS: Attagene CIS-FACTORIAL HepG2 Assay for M19 Transcription Factor (Internal Marker) (AID 2282939); settings: HepG2 Attagene CIS-FACTORIAL M19 internal marker reporter; actives raise or lower the signal
Outline: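 Chemical-treated HepG2 (24 h) with MRTU constructs; reporter transcripts detected by fluorescent RT-PCR fragment analysis on capillary electrophoresis. Internal background marker, DMSO as baseline.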

[3] = ATG_Ets_CIS: Attagene CIS-FACTORIAL HepG2 Assay for human Erythroblast Transformation Specific (ETS) (AID 2282941); settings: HepG2 ETS cis-reporter transcription, actives raise or lower the signal
Outline: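 RT-PCR/capillary electrophoresis fluorescence read-out of reporter mRNA; HepG2 transient multi-reporter transfection; 24 h compound exposure; gain or loss of signal fitted bidirectionally relative to DMSO.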

[4] = molecular target: Hepatocyte nuclear factor 3-beta (Homo sapiens) (UniProt Q9Y261); experiment: ATG_FoxA2_CIS: Attagene CIS-FACTORIAL HepG2 Assay for human Forkhead box A2 (FOXA2) (AID 2282942); settings: HepG2 cis-reporter transcription factor activity, 24 h; actives raise or lower the signal
Hepatocyte nuclear factor 3-beta (Homo sapiens), sequence (Q9Y261 whole entry, looked up): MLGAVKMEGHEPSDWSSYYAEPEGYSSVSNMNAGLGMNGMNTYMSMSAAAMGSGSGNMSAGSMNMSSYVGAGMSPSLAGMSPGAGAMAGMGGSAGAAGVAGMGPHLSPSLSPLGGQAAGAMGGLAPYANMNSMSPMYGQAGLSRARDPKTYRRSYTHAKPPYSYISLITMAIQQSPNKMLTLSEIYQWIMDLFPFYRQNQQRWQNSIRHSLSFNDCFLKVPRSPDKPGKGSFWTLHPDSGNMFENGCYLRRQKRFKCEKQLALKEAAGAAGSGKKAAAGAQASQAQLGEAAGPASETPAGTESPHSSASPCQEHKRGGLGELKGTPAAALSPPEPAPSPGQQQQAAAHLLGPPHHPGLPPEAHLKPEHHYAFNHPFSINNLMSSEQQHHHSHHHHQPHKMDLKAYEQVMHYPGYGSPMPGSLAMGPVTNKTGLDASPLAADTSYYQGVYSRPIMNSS
Outline: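 Reporter transcript induction is measured by fluorescence after capillary electrophoresis of RT-PCR products from HepG2 cells exposed 24 h. Cis-regulated reporter units report endogenous factor activity; curves fitted both directions against DMSO.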

[5] = ATG_FoxO_CIS: Attagene CIS-FACTORIAL HepG2 Assay for human Forkhead box O (FoxO) (AID 2282943); settings: HepG2 Attagene cis-reporter, FoxO element, mRNA; actives raise or lower the signal
Outline: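 Human hepatoma HepG2 cells carry transiently introduced reporter transcription units controlled by cis promoter elements. Chemical treatment lasted 24 h, and mRNA signal was compared with DMSO.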

[6] = ATG_GATA_CIS: Attagene CIS-FACTORIAL HepG2 Assay for human GATA Binding Protein (AID 2282944); settings: HepG2 GATA cis-element reporter, Attagene multiplex mRNA; actives raise or lower the signal
Outline: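 Transfected cis-reporter HepG2 cells were treated with chemicals for 24 hours. Total RNA was then converted to cDNA, amplified with reporter-specific primers and analysed by fluorescent capillary electrophoresis, using DMSO-treated wells as baseline.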

[7] = ATG_GLI_CIS: Attagene CIS-FACTORIAL HepG2 Assay for human Zinc Finger Protein GLI1 (AID 2282945); settings: HepG2, Attagene cis-factorial reporter mRNA, GLI element; actives raise or lower the signal
Outline: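 Bidirectional curve fits relative to DMSO, using reporter mRNA levels from RT-PCR plus capillary electrophoresis. Cells were HepG2 transiently carrying cis-regulated reporter constructs, harvested 24 h after dosing.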

[8] = molecular target: Bile acid receptor (Homo sapiens) (UniProt Q96RI1); experiment: ATG_IR1_CIS: Attagene CIS-FACTORIAL HepG2 Assay for human Nuclear Receptor Subfamily 1 Group H Member 4 (NR1H4), IR1 submotif (AID 2282946); settings: IR1 reporter transcription, actives raise or lower the signal
Bile acid receptor (Homo sapiens), sequence (Q96RI1 whole entry, looked up): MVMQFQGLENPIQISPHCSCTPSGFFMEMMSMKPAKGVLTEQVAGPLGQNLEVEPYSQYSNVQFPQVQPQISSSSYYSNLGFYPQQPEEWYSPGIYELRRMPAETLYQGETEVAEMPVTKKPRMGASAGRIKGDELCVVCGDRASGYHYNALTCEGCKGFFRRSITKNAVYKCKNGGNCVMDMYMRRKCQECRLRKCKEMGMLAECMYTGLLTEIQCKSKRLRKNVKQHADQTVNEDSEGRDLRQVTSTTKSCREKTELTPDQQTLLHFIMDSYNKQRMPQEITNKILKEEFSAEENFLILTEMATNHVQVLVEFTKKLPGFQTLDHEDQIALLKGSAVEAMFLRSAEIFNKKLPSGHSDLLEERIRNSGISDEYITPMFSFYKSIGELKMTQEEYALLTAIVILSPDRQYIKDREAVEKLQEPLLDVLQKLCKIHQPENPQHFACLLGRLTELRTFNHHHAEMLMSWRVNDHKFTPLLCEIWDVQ
Outline: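 HepG2 cells transiently transfected with multiplexed cis-element reporter units read endogenous transcription factor activity. After 24 h compound exposure, reporter mRNA was quantified by RT-PCR, fluorescent labelling, HpaI digestion and capillary electrophoresis; bidirectional fitting versus DMSO baseline.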

[9] = ATG_ISRE_CIS: Attagene CIS-FACTORIAL HepG2 Assay for human Interferon Regulatory Factor 1 (IRF1) binding to an Interferon-Stimulated Response Element (ISRE) (AID 2282948); settings: HepG2 ISRE cis-reporter (Attagene), mRNA transcription readout; actives raise or lower the signal
Outline: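 Read-out: fluorescent RT-PCR products resolved by capillary electrophoresis, reporting endogenous transcription factor activity via ISRE-driven reporter mRNA in transfected HepG2 cells dosed for 24 h; gain or loss fitted relative to DMSO.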

[10] = ATG_M_32_CIS: Attagene CIS-FACTORIAL HepG2 Assay for M32 Transcription Factor (Internal Marker) (AID 2282949); settings: HepG2 Attagene cis-factorial M32 reporter, mRNA; actives raise or lower the signal;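 note: background control marker of the multiplexed CIS panel rather than a real target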
Outline: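 HepG2 human liver cells transiently transfected with cis-promoter-driven multiple reporter transcription units, dosed 24 h. Reporter mRNA quantified by RT-PCR, FAM-labelled primer extension, HpaI digest and capillary electrophoresis; bidirectional fit versus DMSO baseline.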

[11] = ATG_M_06_CIS: Attagene CIS-FACTORIAL HepG2 Assay for M06 Transcription Factor (Internal Marker) (AID 2282950); settings: HepG2 Attagene CIS-FACTORIAL M06 internal marker reporter; actives raise or lower the signal
Outline: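 Cells (HepG2, transiently carrying cis-driven reporter units) receive chemical for 24 h before RNA isolation. Reporter cDNA is PCR-amplified, FAM-labelled by primer extension, HpaI-digested and sized on a capillary analyser.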

[12] = molecular target: Hypoxia-inducible factor 1-alpha (Homo sapiens) (UniProt Q16665); experiment: ATG_HIF1a_CIS: Attagene CIS-FACTORIAL HepG2 Assay for human Hypoxia Inducible Factor 1 (HIF1A) (AID 2282951); settings: HepG2 Attagene cis-factorial HIF1a reporter transcription; actives raise or lower the signal
Hypoxia-inducible factor 1-alpha (Homo sapiens), sequence (Q16665 whole entry, looked up): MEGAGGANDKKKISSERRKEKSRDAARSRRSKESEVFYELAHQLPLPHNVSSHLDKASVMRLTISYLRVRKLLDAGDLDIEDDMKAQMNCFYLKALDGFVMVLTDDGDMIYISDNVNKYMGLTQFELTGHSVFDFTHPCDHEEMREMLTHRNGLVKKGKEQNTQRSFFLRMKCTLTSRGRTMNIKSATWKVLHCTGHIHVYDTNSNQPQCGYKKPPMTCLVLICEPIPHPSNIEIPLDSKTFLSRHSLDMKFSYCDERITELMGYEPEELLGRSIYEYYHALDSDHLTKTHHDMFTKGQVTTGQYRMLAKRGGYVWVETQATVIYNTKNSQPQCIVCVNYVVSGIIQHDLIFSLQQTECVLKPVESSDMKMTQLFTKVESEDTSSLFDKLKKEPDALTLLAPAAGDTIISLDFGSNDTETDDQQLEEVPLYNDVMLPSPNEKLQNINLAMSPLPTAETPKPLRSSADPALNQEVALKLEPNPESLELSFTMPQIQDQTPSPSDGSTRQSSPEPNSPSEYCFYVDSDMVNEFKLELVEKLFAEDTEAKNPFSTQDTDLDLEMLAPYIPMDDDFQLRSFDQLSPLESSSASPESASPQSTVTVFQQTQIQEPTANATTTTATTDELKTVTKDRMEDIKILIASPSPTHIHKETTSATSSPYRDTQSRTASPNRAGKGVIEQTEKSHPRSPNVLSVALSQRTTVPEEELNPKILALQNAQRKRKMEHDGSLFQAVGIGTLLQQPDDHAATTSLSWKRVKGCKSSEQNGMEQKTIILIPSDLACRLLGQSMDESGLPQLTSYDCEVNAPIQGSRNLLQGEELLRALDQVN
Outline: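 Fluorescence intensity of capillary-separated, 6-FAM-labelled reporter amplicons gives mRNA induction in HepG2 cells carrying transfected cis-promoter reporter units; cells exposed 24 h, responses fitted up or down from DMSO.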

[13] = molecular target: Hepatocyte nuclear factor 6 (Homo sapiens) (UniProt Q9UBC0); experiment: ATG_HNF6_CIS: Attagene CIS-FACTORIAL HepG2 Assay for human Hepatocyte Nuclear Factor 6 (HNF6) (AID 2282952); settings: HepG2 Attagene cis-factorial HNF6 reporter transcription; actives raise or lower the signal
Hepatocyte nuclear factor 6 (Homo sapiens), sequence (Q9UBC0 whole entry, looked up): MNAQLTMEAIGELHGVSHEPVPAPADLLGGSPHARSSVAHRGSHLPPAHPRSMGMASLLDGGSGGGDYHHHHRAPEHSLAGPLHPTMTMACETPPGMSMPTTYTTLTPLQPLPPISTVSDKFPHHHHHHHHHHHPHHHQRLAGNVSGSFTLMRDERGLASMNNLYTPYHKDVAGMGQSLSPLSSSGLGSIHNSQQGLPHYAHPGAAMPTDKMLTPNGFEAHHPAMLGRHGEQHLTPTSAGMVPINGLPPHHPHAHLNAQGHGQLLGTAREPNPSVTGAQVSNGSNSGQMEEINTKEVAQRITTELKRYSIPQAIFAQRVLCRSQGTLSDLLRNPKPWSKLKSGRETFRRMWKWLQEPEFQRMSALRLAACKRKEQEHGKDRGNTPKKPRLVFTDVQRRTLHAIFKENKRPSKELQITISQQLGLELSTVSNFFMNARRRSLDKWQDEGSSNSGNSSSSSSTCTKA
Outline: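 Activity values derive from bidirectional fitting against DMSO of reporter mRNA levels, measured by capillary electrophoresis of labelled RT-PCR products from HepG2 cells exposed 24 h.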

[14] = molecular target: Heat shock factor protein 1 (Homo sapiens) (UniProt Q00613); experiment: ATG_HSE_CIS: Attagene CIS-FACTORIAL HepG2 Assay for human Heat Shock Transcription Factor 1 (HSE) (AID 2282953); settings: HepG2 HSE cis-reporter, Attagene RNA transcription; actives raise or lower the signal
Heat shock factor protein 1 (Homo sapiens), sequence (Q00613 whole entry, looked up): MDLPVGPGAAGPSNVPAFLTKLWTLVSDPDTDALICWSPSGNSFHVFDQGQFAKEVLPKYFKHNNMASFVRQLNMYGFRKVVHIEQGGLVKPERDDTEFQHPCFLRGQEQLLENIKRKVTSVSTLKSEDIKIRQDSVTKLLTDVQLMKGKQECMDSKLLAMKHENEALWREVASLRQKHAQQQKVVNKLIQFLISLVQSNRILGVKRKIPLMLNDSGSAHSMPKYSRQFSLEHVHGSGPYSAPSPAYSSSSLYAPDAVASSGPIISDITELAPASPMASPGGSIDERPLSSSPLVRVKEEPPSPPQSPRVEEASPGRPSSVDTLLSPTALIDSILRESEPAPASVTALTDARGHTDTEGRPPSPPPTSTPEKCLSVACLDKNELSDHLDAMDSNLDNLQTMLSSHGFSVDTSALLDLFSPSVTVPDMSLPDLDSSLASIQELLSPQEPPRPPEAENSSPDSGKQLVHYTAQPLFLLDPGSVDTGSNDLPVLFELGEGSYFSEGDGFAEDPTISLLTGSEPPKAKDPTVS
Outline: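 Liver-derived HepG2 cells carry transiently introduced multiple reporter units governed by cis promoters. Reporter RNA measured 24 h post-dose through reverse transcription, PCR amplification, fluorescent labelling and capillary electrophoresis, normalised to DMSO.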

[15] = ATG_MRE_CIS: Attagene CIS-FACTORIAL HepG2 Assay for human Metal Responsive Element (MRE) (AID 2282954); settings: HepG2 MRE cis-reporter transcription, Attagene multiplex; actives raise or lower the signal
Outline: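 Endogenous MRE-dependent transcription read as reporter mRNA in transiently transfected human HepG2 cells at 24 h. RNA reverse-transcribed, PCR-amplified, labelled and resolved by capillary electrophoresis; gain or loss relative to DMSO.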

[16] = ATG_PBREM_CIS: Attagene CIS-FACTORIAL HepG2 Assay for human Phenobarbital-responsive Enhancer Module (PBREM) (AID 2282955); settings: HepG2 PBREM cis-reporter, Attagene multiplexed transcription; actives raise or lower the signal
Outline: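 Cells were transfected with cis-element reporter units and treated for 24 h, after which RNA was extracted and reporter transcripts measured by RT-PCR and capillary electrophoresis.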

[17] = molecular target: Paired box protein Pax-6 (Homo sapiens) (UniProt P26367); experiment: ATG_Pax6_CIS: Attagene CIS-FACTORIAL HepG2 Assay for human Paired Box 6 (PAX6) (AID 2282956); settings: HepG2 CIS-FACTORIAL PAX6 reporter transcription, RNA readout; actives raise or lower the signal
Paired box protein Pax-6 (Homo sapiens), sequence (P26367 whole entry, looked up): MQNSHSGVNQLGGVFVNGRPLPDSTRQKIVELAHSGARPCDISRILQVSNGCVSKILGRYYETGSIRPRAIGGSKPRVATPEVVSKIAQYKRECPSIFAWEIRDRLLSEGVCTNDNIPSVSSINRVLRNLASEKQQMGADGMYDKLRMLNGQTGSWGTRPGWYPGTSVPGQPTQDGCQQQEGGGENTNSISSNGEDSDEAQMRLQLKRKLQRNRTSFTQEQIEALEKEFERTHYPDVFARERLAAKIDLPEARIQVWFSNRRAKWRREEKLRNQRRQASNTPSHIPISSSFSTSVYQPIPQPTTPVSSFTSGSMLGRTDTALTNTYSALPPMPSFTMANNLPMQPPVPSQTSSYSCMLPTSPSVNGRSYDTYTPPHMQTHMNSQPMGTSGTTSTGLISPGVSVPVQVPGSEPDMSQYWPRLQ
Outline: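 Readout: reporter transcript fluorescence after RT-PCR and capillary electrophoresis. Cells: HepG2, transiently transfected with cis-regulated MRTUs. Exposure 24 h. Gain or loss of signal fitted bidirectionally relative to DMSO.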

[18] = ATG_ERE_CIS: Attagene CIS-FACTORIAL HepG2 Assay for Estrogen Response Element (ERE) (AID 2282940); settings: HepG2 ERE cis-reporter, Attagene RNA transcript; actives raise or lower the signal
Outline: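 Human liver cells (HepG2) bearing transiently transfected, promoter-regulated reporter units were exposed 24 h. Reporter mRNA induction was detected by capillary electrophoresis of labelled RT-PCR products and fitted bidirectionally to DMSO.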

[19] = ATG_GRE_CIS: Attagene CIS-FACTORIAL HepG2 Assay for human Glucocorticoid Response Elements (GRE) (AID 2282947); settings: HepG2 GRE cis-reporter, Attagene multiplex mRNA; actives raise or lower the signal
Outline: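 Reporter transcripts read by RT-PCR with capillary electrophoresis fluorescence after a 24 h chemical exposure of HepG2 cells transiently transfected with multiple cis-element reporter units. Gain or loss fitted against DMSO.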

Measured: AC50

CCC(C)OC(=O)N1CCCCC1CCO (centres undefined)
not listed: [18] | [19]
inactive: all other assays above

COC(=O)c1c(Cl)nn(C)c1S(=O)(=O)NC(=O)Nc1nc(OC)cc(OC)n1
inactive: all assays above

CCOC(=O)NCCOc1ccc(Oc2ccccc2)cc1
active: [18] 12.6 µM | [8] 88.9 µM | [12] 86 µM | [14] 78.1 µM | [15] 66.2 µM | [16] 50 µM
not listed: [19]
inactive: all other assays above

CCN(Cc1c(F)cccc1Cl)c1c([N+](=O)[O-])cc(C(F)(F)F)cc1[N+](=O)[O-]
active: [18] 1.81 µM | [16] 7.72 µM | [17] 7.64 µM
not listed: [19]
inactive: all other assays above

O=C(O)c1ccccc1
not listed: [8] | [14] | [19]
inactive: all other assays above

COCCO
not listed: [8]
inactive: all other assays above

c1ccc2[nH]c(-c3cscn3)nc2c1
inactive: all assays above

O=C(c1ccc(O)cc1O)c1ccc(O)cc1O
active: [18] 843 nM [middle of 4 runs] | [9] 100 µM | [14] 41.3 µM [middle of 4 runs]
inactive: [1] | [2] | [3] | [4] | [5] | [6] | [7] | [8] | [19] | [9] | [10] | [11] | [12] | [13] | [15] | [16] | [17]

COC(=O)c1ccc(CNS(C)(=O)=O)cc1S(=O)(=O)NC(=O)Nc1nc(OC)cc(OC)n1
inactive: all assays above

O=C(c1ccccc1)C1CCCCC1
active: [18] 17.4 µM [middle of 4 runs] | [16] 53.2 µM
inactive: [1] | [2] | [3] | [4] | [5] | [6] | [7] | [8] | [19] | [9] | [10] | [11] | [12] | [13] | [14] | [15] | [16] | [17]

C#CCOC(=O)[C@@H](C)Oc1ccc(Oc2ncc(Cl)cc2F)cc1
not listed: [14]
inactive: all other assays above

CC(C)(C)[C@@H](O)[C@@H](Cc1ccc(Cl)cc1)n1cncn1
active: [3] 68.5 µM | [5] 12.6 µM | [8] 41.3 µM | [19] 90.9 µM
not listed: [16] | [18]
inactive: all other assays above

C[C@]12CC[C@@H]3c4ccc(O)cc4C[C@@H](CCCCCCCCCS(=O)CCCC(F)(F)C(F)(F)F)[C@H]3[C@@H]1CC[C@@H]2O (some centres undefined)
active: [15] 1.39 µM | [16] 0.376 µM
inactive: [1] | [2] | [18] | [3] | [4] | [5] | [6] | [7] | [8] | [19] | [9] | [10] | [11] | [12] | [13] | [14] | [15] | [16] | [17]

CCCN(CCC)c1c([N+](=O)[O-])cc(C(F)(F)F)c(N)c1[N+](=O)[O-]
active: [5] 50 µM | [12] 13 µM | [13] 50 µM | [14] 81 µM | [15] 32.5 µM | [16] 29.7 µM
inactive: all other assays above

CCCCCCC(C)OC(=O)COc1nc(F)c(Cl)c(N)c1Cl (centres undefined)
not listed: [8] | [16] | [18] | [19]
inactive: all other assays above

Source: PubChem BioAssay (EPA / NIEHS)
